Test results taken from PubChem BioAssay AID686978 (National Center for Advancing Translational Sciences (NCATS), 2013).
Values joined by “and” are separate entries in the source; they are usually repeats but may differ in a detail not shown here. Equal values may be shown once. In all, about 420,000 compounds went through this assay and about 64,000 (15%) were called active. Not shown: some 27% with an inconclusive outcome. Only a sample is shown. Entries that show only a call come without a potency. Values without a mark were called inactive. Calls come from the whole dose curve; as a rule, active = well fitted inhibition curve with a large enough effect; inconclusive = small, poorly fitted or top-dose-only effect; inactive = flat fitted curve, though single readings scatter.

experiment: qHTS for Inhibitors of human tyrosyl-DNA phosphodiesterase 1 (TDP1): qHTS in cells in absence of CPT; details: DT40 Tdp1-/- hTDP1 cells, no CPT, ATP luminescence, 48 h; activity change, negative = growth inhibition: at 46.2 µM (top of the series); note: nearly all actives have a fitted effect of over 55% in size
Method in brief: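 Growth kinetics read by CellTiter-Glo luminescence after ≥48 hr at 37 °C. Cells: DT40 Tdp1-/- stably carrying human TDP1, 400 per well, compound exposure in the absence of CPT (DMSO vehicle).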
Potency is the fitted concentration of half-maximal effect.

Structure (SMILES) | Potency | activity change, negative = growth inhibition
CCc1c(-c2ccccc2)nc(N)c(C#N)c1-c1cccs1 | inactive | –
CC(C)(C)NC(=O)CSc1nnc(NC(=O)CCc2ccccc2)s1 | inactive | –
CCOC(=O)C1(Cc2ccccc2C)CCCN(C(=O)CN2C(=O)CSC2=O)C1 (stereo not drawn) | inactive | –
Cc1ccc(CSc2nc(-c3ccccc3)c(C#N)c(=O)[nH]2)cc1 | inactive | –
COc1cccc(N2CCN(C(=O)C3CCCN(S(=O)(=O)c4cnc[nH]4)C3)CC2)c1 (stereo not drawn) | inactive | –
CN1CCCC1CCO[C@@](C)(c1ccccc1)c1ccc(Cl)cc1 (stereo partly drawn) | 14.6 µM (active) | –
Cc1c(C(=O)N2CCCC2)oc2c1-c1nn(CC(=O)NCc3ccc(OC(C)C)cc3)cc1CC2 | 20.6 µM (active) | –
Cc1nnc(N/N=C/c2cccs2)[nH]c1=O | inactive | –
CN(CC(=O)NCCc1ccccc1)S(=O)(=O)c1cnc[nH]1 | inactive | –
C=CCOc1ccc(/C=N/n2cncn2)cc1OC | inactive | –
COCC(=O)Nc1nnc(COc2ccccc2)s1 | inactive | –
CCNC(=O)C1(C)CCN(Cc2ccc(C(=O)OCC)o2)C1 (stereo not drawn) | inactive | –
Cc1ccc2c(c1)nnc1nnc(SCC(=O)O)n12 | inactive | –
COc1ccc(-c2nnc(-c3ccc4ccccc4c3)o2)cc1 | inactive | –
CCC(C(=O)N1CCN(S(=O)(=O)c2sc(C(=O)O)c(C)c2C(=O)O)CC1)c1ccccc1 (stereo not drawn) | inactive | –
Nc1c(-c2ccc(F)cc2)cnc2ncnn12 | inactive | –
O=C(NCCc1ccc(Cl)cc1)c1cccc(N2CCCC2=O)c1 | inactive | –
Cc1ccc(N2C(=O)c3ccccc3C2(O)c2ncc[nH]2)cc1 (stereo not drawn) | inactive | –
COC(=O)c1cc(-c2cccs2)nc2ccccc12 | inactive | –
CCOc1cccc(=O)c2c(C)n(CC3CCCO3)c(C)c12 (stereo not drawn) | inactive | –
COc1ccc2[nH]c3ccc(OC)cc3c2c1 | inactive | –
COc1cc(/C=C/C(=O)OCC(=O)NC(=O)NCc2ccccc2)ccc1OCC#N | inactive | –

Structure (SMILES) | Potency | activity change, negative = growth inhibition
Cc1ccc(C(=O)O)cc1NC(=O)c1ccc(Cn2nc(C)c(Cl)c2C)o1 | inactive | –
CCCC(=O)n1nc(-c2ccccc2)nc1N | inactive | –
COc1ccc(S(=O)(=O)N2CCN(CC(=O)N3CCNC3=O)CC2)cc1OC | inactive | –
CCCN(CCc1ccccc1)C1CCc2c(O)cccc2C1 (stereo not drawn) | 11.6 µM (active) | –
COc1ccc(COC(=O)c2n[nH]c3ccccc23)cc1F | inactive | –
COc1cc(/C=N/N=C(\N)c2nonc2N)cc(OC)c1OC | inactive | –
COC(=O)c1sccc1NN1C(=O)c2ccccc2C1=O | inactive | –
O=C(NCCCN1CCOCC1)c1ccccc1NS(=O)(=O)c1ccc(F)cc1 | inactive | –
CCOc1ccc(NC(=O)c2ncoc2-c2ccco2)cc1 | inactive | –
CCn1ncc(CNC(=O)C2(C)CC2(Br)Br)c1C (stereo not drawn) | inactive | –
CCCCCN1CC(O)=C(c2nc(-c3ccc(Cl)cc3)cs2)C1=N | inactive | –
O=C(Nc1ccc(NC(=O)c2cccs2)cc1)c1ccc2ccccc2c1 | inactive | –
Cc1cc(F)ccc1NC1(c2ccccc2)C(=O)c2ccccc2C1=O | inactive | –
CCCc1nc2ccccc2c(C(=O)OCc2nnc(-c3cc(OC)c(OC)c(OC)c3)o2)c1CC | 23.1 µM (active) | –
CN1CCN(S(=O)(=O)c2cccc(C(=O)Nc3cccc(S(N)(=O)=O)c3)c2)CC1 | inactive | –
CCc1ccc(N2CC(C(=O)Nc3ccc(S(=O)(=O)Nc4nccs4)cc3)CC2=O)cc1 (stereo not drawn) | inactive | –
Cn1c(C(=O)NCCCN2CCCCC2)cc2sccc21 | inactive | –
O=C(Nc1ccccc1)C1CCN(C(=O)c2ccc(Br)cc2)CC1 | inactive | –
O=C(Nc1ccccc1C(=O)NCC1CCCO1)c1ccccc1F (stereo not drawn) | inactive | –
NC(=O)c1ccc(NC(=O)COC(=O)C(Cc2ccccc2)NC(=O)c2ccccc2)cc1 (stereo not drawn) | inactive | –
COc1ccc(OC)c(C(=O)NC(CC(N)=O)c2ccc(N3CCC(N4CCCCC4)CC3)c([N+](=O)[O-])c2)c1 (stereo not drawn) | inactive | –
CCS(=O)(=O)c1ccc(C(=O)NC)c(Cl)c1Cl | inactive | –

Structure (SMILES) | Potency | activity change, negative = growth inhibition
CC(C)[C@H](NC(=O)N1CCn2c1nc1ccccc12)C(=O)NC1CC1 | inactive | –
CCNC(=O)CC1C(=O)N(c2ccc(F)cc2)C(=O)N1Cc1ccc(C)cc1 (stereo not drawn) | inactive | –
COc1ccc(/C=C2\NC(=O)[C@@H]3Cc4ccccc4CN3C2=O)cc1 | – | -8.4% [at 9.04 µM]
COc1ccc(NC(=O)C(=O)NCC(=O)Nc2cccc(C(F)(F)F)c2)cc1 | inactive | –
COc1ccc(C2(O)C(=O)Nc3ccccc32)cc1 (stereo not drawn) | inactive | –
CC(C)=C1SC(N2CCN(c3cccc(C)c3)CC2)=NC1=O | 20.6 µM (active) | –
CC(C(=O)O)c1ccc(C2CCCCC2)c2ccccc12 (stereo not drawn) | inactive | –
COc1ccc(NC(=O)CSc2nncc(=O)n2N)cc1OC | inactive | –
COc1ccc([N+](=O)[O-])cc1NC(=O)c1ccc(N(Cc2ccccc2C)S(C)(=O)=O)cc1 | inactive | –
N#CCc1ccc(NC(=O)c2ccccc2C(=O)Nc2ccc(CC#N)cc2)cc1 | inactive | –
CCN(CC(=O)Nc1ccccc1C(F)(F)F)C(=O)C1CCN(C(=O)Nc2ccccc2)CC1 | inactive | –
Clc1ccc(Nc2ncnc3c2nnn3Cc2ccccc2)cc1 | inactive | –
CC(C)C(NC(=O)c1c(F)cccc1F)C(=O)NCc1ccncc1 (stereo not drawn) | inactive | –
COC(=O)c1ccc(NC(=O)CSc2nncc3ccc(OC)c(OC)c23)cc1 | inactive | –
O=C(CSCc1ccc(Cl)cc1)N1CCCCC1 | 16.4 µM (active) | –
CC(=O)c1ccc(N2CCN(CC(O)c3ccccc3)CC2)cc1 (stereo not drawn) | inactive | –
Cn1cccc1C(=O)Nc1nccs1 | inactive | –
COc1cc(S(=O)(=O)N2CCN(C(=O)C3CC3)CC2)ccc1NC(C)=O | inactive | –
CC(=O)NCCC(=O)Nc1cc(S(=O)(=O)N2CCOCC2)ccc1N1CCOCC1 | inactive | –
Cc1ccc(/C=N/NC(=O)COc2ccccc2-c2ccccc2)cc1 | 0.184 µM (active) | –
Cc1coc(C)c1C(=O)CC1(O)C(=O)N(C)c2ccc(Cl)cc21 (stereo not drawn) | inactive | –
O=c1[nH][nH]c(=O)c2cc(N3CCCC3)ccc12 | inactive | –

Structure (SMILES) | Potency | activity change, negative = growth inhibition
Cc1cc2nc(-c3ccc(Cl)cc3)c(Cc3cccc(F)c3)n2c(C)c1Br | 23.1 µM (active) | –
COc1ccc(F)cc1S(=O)(=O)Nc1ccc2c(c1)OCO2 | inactive | –
CN(C)CCOc1ccc(Cl)cc1C(C)(C)C | inactive | –
CCOc1ccc2nc(SC(CC)C(=O)Nc3cc(C)on3)sc2c1 (stereo not drawn) | 18.4 µM (active) | –
CC(C)OCCCn1c(SCC(=O)c2ccccc2)nc2c(sc3ccccc32)c1=O | inactive | –
COc1cc(CNCCSc2nnnn2C)ccc1OCc1ccc(Cl)cc1Cl | 23.1 µM (active) | –
O=C(Nc1ccc(C(=O)OCc2cc(=O)n3nc(C4CC4)sc3n2)cc1)c1ccc(F)cc1 | inactive | –
O=C(Oc1ccccc1Cl)c1ccc(N2CCOCC2)c([N+](=O)[O-])c1 | inactive | –
COC(=O)CCNc1ccc2c(c1)OCCO2 | inactive | –
COc1ccc(NC(=O)c2sc3nc[nH]c(=O)c3c2C)cc1 | inactive | –
C=CCn1c(-c2ccc(Cl)cc2)ccc(C#N)c1=O | inactive | –
COc1cccc(NC(=O)CN2CCN(CC(=O)Nc3ccccc3Cl)CC2)c1 | inactive | –
N[C@@H](Cc1ccccc1)C(=O)N1CCOCC1 | inactive | –
C=CCNC(=O)c1ccccc1NC(=O)c1ccc(Cl)c(S(=O)(=O)Nc2cccc(C)c2C)c1 | 16.4 µM (active) | –
Cc1ccc(NC(=O)CSc2nnc(COc3ccccc3C)o2)cc1 | inactive | –
CN(Cc1ccccc1)C(=O)c1ccc(NC2=NC3CS(=O)(=O)CC3S2)cc1 (stereo not drawn) | inactive | –
Cc1ccccc1C(=O)NNC(=O)CN1C(=O)c2ccccc2C1=O | inactive | –
COc1cc2nc(N3CCCN(C)CC3)nc(NC3CC3)c2cc1OC | 10 µM (active) | –
CCN1C(=O)[C@@H]2[C@@H](c3ccc(-c4cccc(Cl)c4)cc3)N3CCC[C@@]3(C(=O)OC)[C@@H]2C1=O | 16.4 µM (active) | –
CC(C[N+](C)(C)C)OC(N)=O (stereo not drawn) | inactive | –
Cc1cc(=O)oc(C)c1C(=O)N1CCCCC1 | inactive | –
CCOC(=O)c1sc2nc(C)nc(Nc3ccc(OC)c(OC)c3)c2c1C | inactive | –

Structure (SMILES) | Potency | activity change, negative = growth inhibition
O=C(CN(C(=O)c1csnn1)c1cccc(F)c1)NCc1ccc(F)cc1 | inactive | –
CC1CCC2CCCCC2N1C(=O)c1cc([N+](=O)[O-])cc([N+](=O)[O-])c1 (stereo not drawn) | 18.4 µM (active) | –
COc1cc(C2CC(=O)N3CN(Cc4ccccc4)CSC3=C2C#N)ccc1OCc1ccccc1 (stereo not drawn) | inactive | –
COC(C[C@@H]1O[C@@H]1C(=O)[C@@H](C)OCc1ccccc1)OC | inactive | –
C=CC[C@H](CC(=O)N(CCO)Cc1ccccc1)C(=O)N[C@@H](COC(=O)[C@@H](CC=C)Cc1ccc(F)cc1)Cc1ccccc1 | 20.6 µM (active) | –
OC(COc1ccc2c(c1)CCC2)CN1CCN(c2cccc(Cl)c2)CC1 (stereo not drawn) | 18.4 µM (active) | –
Cc1cc(NC(=O)COc2ccccc2C#N)no1 | inactive | –
CCc1nnc(NC(=O)CSc2nc3ccccc3c(=O)n2CCCOC)s1 | inactive | –
COc1ccc(Cl)cc1NC(=O)CSc1nc(-c2cccs2)cc(C(F)(F)F)n1 | 20.6 µM (active) | –
COc1cccc(-c2nn(-c3ccccc3)cc2/C=C(\C#N)C(=O)NCCCn2ccnc2)c1 | 20.6 µM (active) | –
O=C(Nc1ccccc1)c1ccc2nsnc2c1 | inactive | –
CCCC(=O)N1CCc2[nH]c3ccccc3c2C1 | inactive | –
Cc1nc2ccc(S(=O)(=O)NC(C(=O)N3CCCCCC3)C(C)C)cc2s1 (stereo not drawn) | inactive | –
N/C(=N\OS(=O)(=O)c1cccc([N+](=O)[O-])c1)c1ccncc1 | inactive | –
CCN1CCN(C(=O)c2cc3cc4ccc(OC)cc4nc3s2)CC1 | inactive | –
COc1ccc(C(=O)Nc2ccc3nc(N4CCCCC4)cc(C)c3c2)cc1OC | 14.6 µM (active) and 16.4 µM (active) | –
CCCNC(=O)C1CC(=O)N(c2ccc(OCc3ccccc3)cc2)C1 (stereo not drawn) | inactive | –
Cc1ccc(S(=O)(=O)N2CCOCC2)cc1NC(=O)COC(=O)c1cnccn1 | inactive | –
O=c1o[nH]c(-c2ccccc2)c1N=Nc1c(F)cccc1Cl | inactive | –
CNN/C(N=Cc1ccc([N+](=O)[O-])s1)=N\S(=O)(=O)c1cc(C)c(Cl)cc1SCc1ccccc1 | 1.3 µM (active) | –
